# Key:
# [1] = biological target: T1, Mitogen-activated protein kinase 12 (Homo sapiens) (UniProt P53778); conditions: at 1 µM;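 note: values are averaged p38gamma kinase inhibition readings, compounds tested at 1 µM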
# T1 sequence (whole entry): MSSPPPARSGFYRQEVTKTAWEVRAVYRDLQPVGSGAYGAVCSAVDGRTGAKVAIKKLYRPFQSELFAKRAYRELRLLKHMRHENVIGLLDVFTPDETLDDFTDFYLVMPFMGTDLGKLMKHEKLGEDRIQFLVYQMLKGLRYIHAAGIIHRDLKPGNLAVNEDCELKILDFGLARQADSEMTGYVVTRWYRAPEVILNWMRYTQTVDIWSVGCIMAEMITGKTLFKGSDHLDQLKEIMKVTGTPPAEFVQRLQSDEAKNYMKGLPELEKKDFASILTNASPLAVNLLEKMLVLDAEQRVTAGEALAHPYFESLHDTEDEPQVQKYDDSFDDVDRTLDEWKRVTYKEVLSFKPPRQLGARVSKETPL
# [2] = biological target: SRSF protein kinase 1 (Homo sapiens) (UniProt Q96SB4); conditions: at 0.1 µM
# [3] = biological target: SRSF protein kinase 1 (Homo sapiens) (UniProt Q96SB4); conditions: at 1 µM
# [4] = biological target: Phosphatidylinositol 4,5-bisphosphate 3-kinase catalytic subunit alpha isoform (Homo sapiens) (UniProt P42336); conditions: at 0.1 µM
# [5] = biological target: Phosphatidylinositol 4,5-bisphosphate 3-kinase catalytic subunit alpha isoform (Homo sapiens) (UniProt P42336); conditions: at 1 µM
# [6] = biological target: T2, Phosphatidylinositol 4,5-bisphosphate 3-kinase catalytic subunit delta isoform (Homo sapiens) (UniProt O00329); conditions: at 0.1 µM
# T2 sequence (whole entry): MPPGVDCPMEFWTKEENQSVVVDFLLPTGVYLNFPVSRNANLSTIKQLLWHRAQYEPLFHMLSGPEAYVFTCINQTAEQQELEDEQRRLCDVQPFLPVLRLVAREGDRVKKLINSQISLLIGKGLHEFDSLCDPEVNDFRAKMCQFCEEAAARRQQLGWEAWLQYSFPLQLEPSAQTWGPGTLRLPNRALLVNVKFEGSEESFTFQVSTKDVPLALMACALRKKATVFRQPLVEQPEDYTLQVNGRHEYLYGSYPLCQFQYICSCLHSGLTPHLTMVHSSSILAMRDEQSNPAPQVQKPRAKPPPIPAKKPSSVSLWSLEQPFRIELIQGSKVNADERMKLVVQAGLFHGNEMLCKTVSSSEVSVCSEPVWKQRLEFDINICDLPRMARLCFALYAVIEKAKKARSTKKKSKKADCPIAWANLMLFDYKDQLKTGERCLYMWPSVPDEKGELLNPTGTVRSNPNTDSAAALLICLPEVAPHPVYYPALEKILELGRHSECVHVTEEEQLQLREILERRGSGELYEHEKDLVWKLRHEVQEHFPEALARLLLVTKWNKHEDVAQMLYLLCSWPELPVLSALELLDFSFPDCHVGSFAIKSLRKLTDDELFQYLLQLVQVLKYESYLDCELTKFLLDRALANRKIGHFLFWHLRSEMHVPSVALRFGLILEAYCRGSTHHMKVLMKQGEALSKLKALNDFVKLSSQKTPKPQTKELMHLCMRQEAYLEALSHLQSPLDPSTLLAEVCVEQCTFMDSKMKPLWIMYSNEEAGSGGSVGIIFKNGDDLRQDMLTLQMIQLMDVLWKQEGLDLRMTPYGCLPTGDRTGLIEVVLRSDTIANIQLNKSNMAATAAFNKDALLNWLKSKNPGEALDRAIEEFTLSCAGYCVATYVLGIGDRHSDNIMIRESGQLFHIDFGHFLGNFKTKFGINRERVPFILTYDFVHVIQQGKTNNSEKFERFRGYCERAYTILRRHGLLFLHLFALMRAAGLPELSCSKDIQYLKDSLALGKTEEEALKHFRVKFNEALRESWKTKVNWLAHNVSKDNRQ
# [7] = biological target: T2, Phosphatidylinositol 4,5-bisphosphate 3-kinase catalytic subunit delta isoform (Homo sapiens); conditions: at 1 µM
# [8] = biological target: Phosphatidylinositol 4-kinase beta (Homo sapiens) (UniProt Q9UBF8); conditions: at 0.1 µM
# [9] = biological target: Phosphatidylinositol 4-kinase beta (Homo sapiens) (UniProt Q9UBF8); conditions: at 1 µM
# [10] = biological target: Sphingosine kinase 1 (Homo sapiens) (UniProt Q9NYA1); conditions: at 0.1 µM;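 note: mean percent inhibition of SPHK1 activity, measured within the GSK PKIS screening panel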
# Chain of Sphingosine kinase 1 (Homo sapiens) (Q9NYA1 whole entry): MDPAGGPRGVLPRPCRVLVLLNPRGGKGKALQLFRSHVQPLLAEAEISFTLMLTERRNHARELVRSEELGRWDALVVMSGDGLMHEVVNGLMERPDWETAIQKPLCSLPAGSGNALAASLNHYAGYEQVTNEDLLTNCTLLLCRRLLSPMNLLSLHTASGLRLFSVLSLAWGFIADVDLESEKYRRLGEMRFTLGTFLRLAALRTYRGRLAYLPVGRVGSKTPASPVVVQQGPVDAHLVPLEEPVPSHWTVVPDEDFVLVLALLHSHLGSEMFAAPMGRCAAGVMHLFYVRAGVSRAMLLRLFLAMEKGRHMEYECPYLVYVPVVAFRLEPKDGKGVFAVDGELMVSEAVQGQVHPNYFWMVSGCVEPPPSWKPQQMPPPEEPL
# Chain of Phosphatidylinositol 4,5-bisphosphate 3-kinase catalytic subunit alpha isoform (Homo sapiens) (P42336 whole entry, canonical isoform): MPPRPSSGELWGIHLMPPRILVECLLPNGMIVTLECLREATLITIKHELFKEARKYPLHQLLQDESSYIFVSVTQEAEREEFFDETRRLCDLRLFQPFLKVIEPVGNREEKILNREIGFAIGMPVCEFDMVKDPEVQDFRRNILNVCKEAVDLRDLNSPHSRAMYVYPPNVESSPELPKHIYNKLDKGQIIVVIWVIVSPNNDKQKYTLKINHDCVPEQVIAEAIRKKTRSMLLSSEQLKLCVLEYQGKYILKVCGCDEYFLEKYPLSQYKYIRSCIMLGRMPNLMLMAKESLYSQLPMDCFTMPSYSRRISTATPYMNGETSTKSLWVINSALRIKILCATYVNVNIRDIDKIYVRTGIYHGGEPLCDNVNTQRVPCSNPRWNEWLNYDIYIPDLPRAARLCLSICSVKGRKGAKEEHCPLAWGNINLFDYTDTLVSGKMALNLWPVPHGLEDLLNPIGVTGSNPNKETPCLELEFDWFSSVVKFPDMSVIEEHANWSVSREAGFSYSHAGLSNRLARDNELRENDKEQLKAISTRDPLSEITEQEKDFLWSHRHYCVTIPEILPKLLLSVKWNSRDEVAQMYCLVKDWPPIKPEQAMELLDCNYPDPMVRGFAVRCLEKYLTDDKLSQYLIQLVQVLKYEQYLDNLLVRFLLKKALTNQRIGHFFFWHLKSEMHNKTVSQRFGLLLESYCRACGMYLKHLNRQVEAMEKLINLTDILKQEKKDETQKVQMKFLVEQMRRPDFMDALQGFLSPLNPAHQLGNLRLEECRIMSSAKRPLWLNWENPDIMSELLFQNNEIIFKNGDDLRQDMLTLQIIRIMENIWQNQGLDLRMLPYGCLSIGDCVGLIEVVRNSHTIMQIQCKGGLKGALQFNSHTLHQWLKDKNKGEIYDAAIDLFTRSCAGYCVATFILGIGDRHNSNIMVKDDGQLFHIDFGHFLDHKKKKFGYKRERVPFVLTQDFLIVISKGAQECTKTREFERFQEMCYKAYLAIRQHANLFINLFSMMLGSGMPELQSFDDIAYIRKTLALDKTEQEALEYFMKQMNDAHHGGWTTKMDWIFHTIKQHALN
# Chain of Phosphatidylinositol 4-kinase beta (Homo sapiens) (Q9UBF8 2-816 limits assumed): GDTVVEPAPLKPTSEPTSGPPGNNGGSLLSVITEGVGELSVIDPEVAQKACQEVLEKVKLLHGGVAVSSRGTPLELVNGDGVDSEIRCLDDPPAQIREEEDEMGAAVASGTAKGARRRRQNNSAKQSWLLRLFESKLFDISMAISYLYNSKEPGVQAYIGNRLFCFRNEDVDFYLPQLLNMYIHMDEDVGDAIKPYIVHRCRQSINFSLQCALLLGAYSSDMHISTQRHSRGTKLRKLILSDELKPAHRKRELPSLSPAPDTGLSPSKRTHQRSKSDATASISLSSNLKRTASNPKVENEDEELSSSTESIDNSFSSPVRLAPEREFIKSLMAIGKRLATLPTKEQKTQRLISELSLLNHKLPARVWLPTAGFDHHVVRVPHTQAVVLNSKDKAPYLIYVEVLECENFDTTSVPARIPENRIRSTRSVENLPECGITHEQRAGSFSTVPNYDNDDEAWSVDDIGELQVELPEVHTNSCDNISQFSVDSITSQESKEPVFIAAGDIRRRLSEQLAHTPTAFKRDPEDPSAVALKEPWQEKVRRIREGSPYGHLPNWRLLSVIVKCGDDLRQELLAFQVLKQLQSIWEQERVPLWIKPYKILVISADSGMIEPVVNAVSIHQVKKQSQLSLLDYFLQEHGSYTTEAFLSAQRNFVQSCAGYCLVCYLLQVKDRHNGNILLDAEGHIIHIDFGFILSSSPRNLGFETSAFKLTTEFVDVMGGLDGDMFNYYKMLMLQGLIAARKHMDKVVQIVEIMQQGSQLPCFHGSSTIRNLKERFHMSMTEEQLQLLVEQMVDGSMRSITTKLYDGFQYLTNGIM
# Chain of SRSF protein kinase 1 (Homo sapiens) (Q96SB4 whole entry, canonical isoform): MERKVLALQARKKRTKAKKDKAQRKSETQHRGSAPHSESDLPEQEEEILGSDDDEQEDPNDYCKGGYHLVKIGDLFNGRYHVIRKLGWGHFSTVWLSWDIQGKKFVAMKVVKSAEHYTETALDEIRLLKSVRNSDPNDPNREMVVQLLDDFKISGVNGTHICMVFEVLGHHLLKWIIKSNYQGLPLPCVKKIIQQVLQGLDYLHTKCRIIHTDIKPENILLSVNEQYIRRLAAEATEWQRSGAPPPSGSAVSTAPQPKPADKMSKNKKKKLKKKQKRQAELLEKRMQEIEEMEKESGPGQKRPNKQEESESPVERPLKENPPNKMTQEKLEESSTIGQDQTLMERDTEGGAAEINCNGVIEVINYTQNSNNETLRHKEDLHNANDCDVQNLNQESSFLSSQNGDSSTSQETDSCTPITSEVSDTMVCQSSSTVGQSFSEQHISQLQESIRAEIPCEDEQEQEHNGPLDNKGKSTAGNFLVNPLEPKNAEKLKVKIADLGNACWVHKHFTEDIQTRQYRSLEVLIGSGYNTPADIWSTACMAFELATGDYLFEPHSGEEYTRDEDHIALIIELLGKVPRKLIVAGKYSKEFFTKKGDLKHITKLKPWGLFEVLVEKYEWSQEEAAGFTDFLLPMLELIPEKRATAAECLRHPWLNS
Compound,inhibition [1] [%],inhibition [2] [%],inhibition [3] [%],inhibition [4] [%],inhibition [5] [%],inhibition [6] [%],inhibition [7] [%],inhibition [8] [%],inhibition [9] [%],inhibition [10] [%]
COc1cc(N2CCN(C(C)C)CC2)ccc1Nc1nc(Nc2ccc(F)cc2C(=O)NC[C@@H](O)CO)c2cc[nH]c2n1,2.97,-0.39,3.84,4.55,2.69,1.37,3.4,-3.83,-1.08,1.31
O=C(Nc1n[nH]c2cc(-c3ccccc3)ccc12)C1CC1,3.52,-1.71,-1.41,2.18,4.34,1.72,4.03,-5.9,0.66,-0.8
COc1ccc2cc(-c3c(-c4ccncc4)nc(-c4ccc([S+](C)[O-])cc4C)n3C)ccc2c1 (stereo not given),-0.09,-0.31,-0.89,-2.02,-0.83,-2.38,-1.78,2.91,-0.88,-0.09
CN1CCN(CCCNc2nc3ccc(Oc4ccc(NC(=O)Nc5cc(C(F)(F)F)ccc5F)cc4)cc3[nH]2)CC1,1.58,-1.48,-3.44,2.13,0.9,1.3,7.49,1.45,-2.72,-1.28
COc1cccc(-n2cnc3c(N/N=C/c4ccncc4)ncnc32)c1,-1.27,1.41,4.2,-0.19,-3.79,-1.29,-2.3,5.84,-1.85,-0.37
COc1cc(Nc2ncc3c(C)nc(-c4cccc(C(F)(F)F)c4)n3n2)cc(OC)c1OC,1.38,-1.06,1.6,1.32,0.9,1.18,-1.04,7.16,1.45,2.98
NS(=O)(=O)c1ccc(Nc2cc(-c3ccc(O)c(F)c3)n[nH]2)cc1,-2.2,1.32,1.27,-2.99,2.09,-0.68,2.48,7.96,9.37,3.64
CCc1nccc2c1nc(-c1nonc1N)n2CC,3.91,-2.2,-4.41,-0.95,1.38,1.47,4.23,-3.69,1.82,0
Clc1ccc(CNc2nccc(-c3cnn4ncccc34)n2)cc1,1.18,0.9,1.1,-1.31,0.56,-0.61,1.79,2.18,1.28,-0.17
COc1ccc2cc(-c3c(-c4ccncc4)nc(-c4ccc(S(C)(=O)=O)cc4C)n3C)ccc2c1,3.33,-2.04,-2.87,3.62,3.55,1.31,1.59,–,0.34,2.55
COc1cc2ncn(-c3cc(OCc4ccccc4C(F)(F)F)c(C(C)=O)s3)c2cc1OC,2.91,-0.85,-1.87,1.72,2.65,1.03,1.51,1.58,-4.62,-1.64
Fc1ccc(-c2ncn(C3CCNCC3)c2-c2ccnc(Oc3ccc(F)c(F)c3)n2)cc1,–,-3.26,-1.49,3.43,3.41,1.7,3.53,-1.47,1.86,1.28
Cc1nnc(-c2ccc(C)c(-c3ccc(C(=O)NCc4ccc(Cl)cc4)cc3)c2)o1,3.42,-1.29,-1.82,3.66,2.48,2.02,3.9,–,-0.13,0.23
Fc1ccc(-c2ncn(C3CCNCC3)c2-c2ccnc(Oc3ccc(Oc4ccccc4)cc3)n2)cc1,–,-3.18,-2.43,3.74,2.92,-0.16,2.82,-2.22,5.8,1.17
CCS(=O)(=O)c1ccc(OC)c(Nc2ncc(-c3cccc(-c4ccccc4F)c3)o2)c1,0.18,0.1,2.33,1.85,2.73,2.24,5.89,-1.01,-4.05,4.17
CCc1ccc(Oc2nccc(-c3c(-c4ccc(F)cc4)ncn3C3CCNCC3)n2)cc1,–,-2.85,-3.81,3.74,3.81,1.87,6.26,3.17,2.82,1.33
O=C1Nc2ccccc2/C1=C/Nc1ccc(-n2cncn2)cc1,3.66,-1.28,1.26,3.26,3.95,1.81,2.88,–,-9.88,1.74
NC(=O)c1ccc(Oc2nccc(-c3c(-c4ccc(F)cc4)ncn3C3CCNCC3)n2)cc1,–,-2.65,-1.89,6.13,8.85,0.53,5.87,2.26,2.71,2.48

Compound,inhibition [1] [%],inhibition [2] [%],inhibition [3] [%],inhibition [4] [%],inhibition [5] [%],inhibition [6] [%],inhibition [7] [%],inhibition [8] [%],inhibition [9] [%],inhibition [10] [%]
CCc1cccc(CC)c1/C=C/c1cncc(C(=O)NC)c1,1.19,-1.77,-2.98,1.54,1.36,4.84,3.62,-2.02,-0.43,0.93
CCS(=O)(=O)c1ccc(OC)c(Nc2ncc(-c3ccccc3Cl)o2)c1,-0.19,-0.98,0.67,-0.1,-1.53,2.13,1.67,3.2,-6.4,-0.2
O=C1Nc2ccc(I)cc2C1=Cc1cc(Br)c(O)c(Br)c1,6.31,-3.87,-2.51,6.08,23.5,–,–,-3.41,32.6,-1.83
NS(=O)(=O)c1ccc(N/N=C2\C(=O)Nc3ccc(C(=O)NCCCn4ccnc4)cc32)cc1,2.75,-0.49,2.62,3.67,4.54,0.52,2.39,–,-5.49,14.8
NS(=O)(=O)c1ccc(N/N=C2\C(=O)Nc3ccc(-c4cnco4)cc32)cc1,5.43,-1.9,-0.75,1.34,-0.11,0.72,-0.54,1.44,2.18,-0.25
N#Cc1ccc(Oc2nccc(-c3c(-c4ccc(F)cc4)ncn3C3CCNCC3)n2)cc1,–,-3.52,-3.38,5.16,19.6,2.8,17.6,1.26,1.85,0.59
Nc1nccc(-c2c(-c3ccc(F)cc3)ncn2C2CCC(O)CC2)n1 (stereo not given),-0.94,1.95,4.67,16.6,3.18,3.72,7.23,-6.38,-0.81,0.34
CS(=O)(=O)CCNCc1ccc(-c2ccc3ncnc(Nc4ccc(OCc5ccccc5)c(Br)c4)c3c2)o1,3.4,-3.23,-2.26,3.6,1.93,0.72,2.81,-4.04,-0.22,-0.92
C[C@@H](Oc1cc(-n2cnc3ccc(OCC4CCN(C)CC4)cc32)sc1C(N)=O)c1ccccc1Cl,6.25,-2.59,-1.67,8.19,27.3,15.6,74.6,-6.34,–,1.45
CCN(CC)Cc1ccc(Nc2nccc(-c3cnn4ncccc34)n2)cc1,6.9,-2.98,-1.36,3.82,11.4,6.31,40.2,-2.34,4.5,0.05
NCc1ccc(-n2c(-c3nonc3N)nc3cnccc32)cc1,3.74,-2.56,-1.45,4.81,4.8,3.69,6.07,–,5.38,1.89
CN(c1ccc(NC(=O)Nc2c(Cl)cccc2Cl)cc1)c1ccnc(Nc2cccc(CS(C)(=O)=O)c2)n1,-0.86,-0.25,2.16,0.53,-1.22,0.12,-1.62,3.66,3.73,-0.6
NC(=O)Cc1ccccc1Oc1nccc(-c2c(-c3ccc(F)cc3)ncn2C2CCNCC2)n1,–,-2.64,-4.17,1.29,3.49,2.67,2.58,-0.45,3.25,-2.17
Fc1ccc(-c2ncn(C3CCNCC3)c2-c2ccnc(Oc3ccc4c(c3)OCO4)n2)cc1,–,-1.04,0.51,4.23,4.92,0.82,3.24,2.26,4.42,1.03
C/C(Nc1ccc(S(N)(=O)=O)cc1)=C1/C(=O)Nc2ccccc21,-1.66,2.04,1.41,0.42,1.42,2.42,3.52,-1.12,-0.13,-1.38
Fc1ccc(-c2nc3n(c2-c2ccncc2)CCS3)cc1,3.41,-1.99,-4.38,3.77,4.45,3.17,4.9,-3.93,0.29,-3.68
O=C(Nc1n[nH]c2cc(-c3cc(F)ccc3F)ccc12)C1CC1,2.66,-2.08,-4.65,1.92,3.65,2.22,4.33,-2.33,3.14,0.01

# From ChEMBL document CHEMBL1961873, “Compounds: GSK PKIS; Assays: Nanosyn kinase panel” (2012)
